40 compounds from PubChem BioAssay (Tox21) can be followed below.

Records with an inconclusive call do not appear. Values without a mark were called inactive. Activity calls are given as the source filed them. Calls come from the whole dose curve; as a rule, active = well fitted cell-killing curve with a large enough effect in the repeat runs; inconclusive = weak or mixed curves, or effect the other way; inactive = flat fitted curve, though single readings scatter. Positions of bridges follow the written chain, without caps; N, C: chain ends. Non-standard residues stand in square brackets, D forms with d. Residues, ends and D or L forms follow the SMILES beside them. *: point of attachment. Dab(CH2SO3H) = N[C@@H](CCNCS(=O)(=O)O)C(=O)O; X3 = CC[C@@H](C)CCCCC(=O)*; Dab = NCC[C@H](N)C(=O)O
% is set by controls: 0 for no effect and ±100 for the full control effect; potency is the fitted concentration of half-maximal effect.

This test can be described thus: qHTS assay to identify small molecule that activate the aryl hydrocarbon receptor (AhR) signaling pathway - cell viability counter screen (AID 743086).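 For viability change, negative = cytotoxic: HepG2 liver cells carrying the AhR DRE luciferase reporter.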 Note: nearly all actives have a fitted effect of over 45% in size. To be noted: HepG2-AhR-luc viability, CellTiter-Fluor, 24 h; series mostly up to 70.3 µM; viability change, negative = cytotoxic: at the top concentration. An excerpt: U.S. Tox21 Program National Center for Advancing Translational Sciences [NCATS] NIH Chemical Genomics Center [NCGC] U.S. Environmental Protection Agency [EPA] National Institutes of Environmental Health Sciences [NIEHS] National Toxicology Program [NTP] U.S. Food and Drug Administration [FDA] Tox21 Assay overview: The Aryl hydrocarbon Receptor (AhR), a member of the family of basic helix-loop-helix transcription factors, is crucial to adaptive responses to environmental changes. AhR mediates cellular responses to environmental pollutants such as aromatic hydrocarbons through induction of phase I and II enzymes but also interacts with other nuclear receptor signaling pathways A cell based HepG2-AhR-luc assay (HG2L7.5c1 cell line, developed by Dr. Michael S. Denison, University of California at Davis) was used to assess the activation of AhR. HepG2 (human hepatocellular carcinoma) cells were stably transfected with an Ah receptor-responsive firefly luciferase reporter gene plasmid containing 20 dioxin responsive elements and luciferase reporter gene. Increased luciferase activity can be used to identify the compounds that induce AhR activation. The cytotoxicity of the compounds screened against the HepG2-AhR-luc cell line was tested in parallel by measuring the cell viability using CellTiter-Fluor assay in the same wells.
Tox21 Assay Protocol Summary: 4000 cells in 5 uL/well were dispensed into white wall/solid bottom 1536-well plates using a Multidrop Combi (Thermo Fisher Scientific Inc., Waltham, MA) dispenser. After the assay plates were incubated at 37C for 5 h, 23 nL of compound or DMSO vehicle was transferred to the assay plates by a pintool station (Kalypsys, San Diego, CA). The plates were incubated at 37C for 24 hr. For cell viability measurement, 1 ul/well of CellTiter-Fluor reagent (Promega, Madison, WI) was added into the assay plates using a Flying Reagent Dispenser (FRD) (Aurora Discovery, CA),and then the assay plates were incubated at 37C for 30 min. The fluorescence intensity in the plates was measured using a ViewLux plate reader (PerkinElmer, Shelton, CT), followed by the addition of 4 uL of ONE-Glo Luciferase Assay reagent (Promega) using an FRD (Aurora Discovery). After the assay plates were incubated at room temperature for 30 min, luminescence intensity was measured using a ViewLux plate reader (Perkin Elmer).
For the compound `CC(C)(O/N=C(\C(=O)N[C@@H]1C(=O)N2C(C(=O)[O-])=C(C[n+]3ccccc3)CS[C@H]12)c1csc(N)n1)C(=O)O`, the “viability change, negative = cytotoxic” value was -5.41% [at 32.5 µM].

Turning to `CCOC(=O)[C@H](CCc1ccccc1)N[C@@H](C)C(=O)N1[C@H](C(=O)O)C[C@H]2CCCC[C@@H]21`, the Potency entry is “inactive”.

Turning to `CCCCCCCCCCCCCCCCCCOCC(COP(=O)([O-])OCC[N+](C)(C)C)OC` (stereo not given), the “viability change, negative = cytotoxic” value was 18.7%.

In the case of `Oc1ccc(Cl)c2c1CCC2`, the “viability change, negative = cytotoxic” value is 16.8%.

Consider `COc1cc(NS(C)(=O)=O)ccc1Nc1c2ccccc2nc2ccccc12`, for which the Potency was 13.3 µM (active).

Take `COC1[C@@H](O[C@@H]2O[C@H](C)[C@@H](O[C@H]3C[C@@](C)(O)[C@H](OC(=O)CC(C)C)[C@H](C)O3)[C@H](N(C)C)[C@H]2O)[C@@H](CC=O)C[C@@H](C)[C@@H](O)/C=C/C=C/C[C@@H](C)OC(=O)C[C@H]1OC(C)=O` (stereo not given in full): the “viability change, negative = cytotoxic” value was 5.14% [at 32.5 µM].

Take `CSCC[C@H](NC(=O)[C@H](Cc1ccc(OS(=O)(=O)O)cc1)NC(=O)[C@@H](N)CC(=O)O)C(=O)NCC(=O)N[C@@H](Cc1c[nH]c2ccccc12)C(=O)N[C@@H](CCSC)C(=O)N[C@@H](CC(=O)O)C(=O)N[C@@H](Cc1ccccc1)C(N)=O`: the Potency entry is “inactive”.

With `CC(C)[C@H](NC(=O)[C@H](CC(=O)O)NC(=O)[C@H](CCCCN)NC(=O)[C@@H](N)CCCN=C(N)N)C(=O)N[C@@H](Cc1ccc(O)cc1)C(=O)O` (H-RKDVY-OH), the “viability change, negative = cytotoxic” value was 16.4%.

Consider `CC(C)C[C@H](NC(=O)[C@@H](COC(C)(C)C)NC(=O)[C@H](Cc1ccc(O)cc1)NC(=O)[C@H](CO)NC(=O)[C@H](Cc1c[nH]c2ccccc12)NC(=O)[C@H](Cc1cnc[nH]1)NC(=O)[C@@H]1CCC(=O)N1)C(=O)N[C@@H](CCCN=C(N)N)C(=O)N1CCC[C@H]1C(=O)NNC(N)=O`, for which the Potency entry was “inactive”.

In the case of `O=C(O)c1cc(O)c2c(c1)[C@H]([C@H]1c3cc(C(=O)O)cc(O)c3C(=O)c3c(O[C@@H]4O[C@H](CO)[C@@H](O)[C@H](O)[C@H]4O)cccc31)c1cccc(O[C@@H]3O[C@H](CO)[C@@H](O)[C@H](O)[C@H]3O)c1C2=O`, the “viability change, negative = cytotoxic” value is -0.632%.

In the case of `O=C(O)Cc1nn(Cc2ccc(Br)cc2F)c(=O)c2ccccc12`, the “viability change, negative = cytotoxic” value was 7.87%.

As for `CCCCC/C=C\C=C\C(=O)OCC`, the “viability change, negative = cytotoxic” value is 0.163% [at 95 µM].

With `OCCCNc1ccccc1`, the “viability change, negative = cytotoxic” value was 10.4%.

For `CCOc1ccc(NC(=S)Nc2ccc(OCC)cc2)cc1`, the “viability change, negative = cytotoxic” value was 0.0141%.

As to `COC(=O)C(CN)c1c[nH]c2ccc(OC)cc12` (stereo not given), the “viability change, negative = cytotoxic” value is 6.05%.

For the compound `O=C(O)CCCC/C=C(\c1ccccc1)c1cccnc1`, the “viability change, negative = cytotoxic” value is -1.53%.

Turning to `CC(C)=CCC/C(C)=C/CC/C(C)=C/CC/C(C)=C/CC1=C(C)C(=O)c2ccccc2C1=O`, the Potency entry was “inactive”.

In the case of `CO/N=C(\C(=O)N[C@@H]1C(=O)N2C(C(=O)O)=C(CSc3cnns3)CS[C@H]12)c1csc(N)n1`, the “viability change, negative = cytotoxic” value is -0.607%.

Take `CCCOC(=O)c1ccc(O)cc1`: the “viability change, negative = cytotoxic” value was 0.0649%.

Regarding `O=C(Cn1cnnn1)N[C@@H]1C(=O)N2C(C(=O)O)=C(CSc3nncs3)CS[C@H]12`, the Potency result was “inactive”.

With `NC(=O)C1c2ccccc2CCc2ccccc21`, the “viability change, negative = cytotoxic” value is 0.639%.

On to `C=CC[N+]1([C@H]2C[C@H]3[C@@H]4CC[C@H]5C[C@H](O)[C@@H](N6CCOCC6)C[C@]5(C)[C@H]4CC[C@]3(C)[C@H]2OC(C)=O)CCCC1`, for which the “viability change, negative = cytotoxic” value was 18.7%.

With `C[C@H]1O[C@@H](O[C@H]2CC[C@@]3(C)[C@H](CC[C@@H]4[C@@H]3C[C@@H](O)[C@]3(C)[C@@H](C5=CC(=O)OC5)CC[C@]43O)C2)C[C@H](O)[C@@H]1O[C@H]1C[C@H](O)[C@H](O[C@H]2C[C@H](O)[C@H](O[C@@H]3O[C@H](CO)[C@@H](O)[C@H](O)[C@H]3O)[C@@H](C)O2)[C@@H](C)O1`, the “viability change, negative = cytotoxic” value is -20.7%.

In the case of `CN1C(=O)C[C@@H](C(=O)N[C@@H](Cc2cnc[nH]2)C(=O)N2CCC[C@H]2C(N)=O)NC1=O`, the “viability change, negative = cytotoxic” value is 6.11%.

Turning to `CC[C@@H](C)CCCCC(=O)N[C@@H](CCNCS(=O)(=O)O)C(=O)N[C@H](C(=O)N[C@@H](CCNCS(=O)(=O)O)C(=O)N[C@H]1CCNC(=O)[C@H]([C@@H](C)O)NC(=O)[C@H](CCNCS(=O)(=O)O)NC(=O)[C@H](CCNCS(=O)(=O)O)NC(=O)[C@H](CC(C)C)NC(=O)[C@@H](CC(C)C)NC(=O)[C@H](CCNCS(=O)(=O)O)NC1=O)[C@@H](C)O` (X3-[Dab(CH2SO3H)]T[Dab(CH2SO3H)][Dab][Dab(CH2SO3H)][dL]L[Dab(CH2SO3H)][Dab(CH2SO3H)]T; lactam 4-C), the “viability change, negative = cytotoxic” value was 11%.

Take `c1ccc(-c2ccc(C(c3ccccc3)n3ccnc3)cc2)cc1` (stereo not given): the “viability change, negative = cytotoxic” value was -20.2%.

In the case of `CNCC(=O)N[C@@H](CCCN=C(N)N)C(=O)N[C@H](C(=O)N[C@@H](Cc1ccc(O)cc1)C(=O)N[C@H](C(=O)N[C@@H](Cc1cnc[nH]1)C(=O)N1CCC[C@H]1C(=O)N[C@@H](C)C(=O)O)C(C)C)C(C)C`, the “viability change, negative = cytotoxic” value is -1.34%.

Take `COC(=O)[C@H]1[C@H]2C[C@H]3c4[nH]c5ccccc5c4CCN3C[C@H]2CC[C@@H]1O`: the “viability change, negative = cytotoxic” value was 0.629%.

Regarding `COc1ccc([C@@H]2CC(=O)c3c(O)cc(O[C@@H]4O[C@H](CO[C@@H]5O[C@@H](C)[C@H](O)[C@@H](O)[C@H]5O)[C@@H](O)[C@H](O)[C@H]4O)cc3O2)cc1O`, the “viability change, negative = cytotoxic” value is -1.42% [at 32.5 µM].

On to `C[N+](C)(C)CCOP(=O)(O)OP(=O)([O-])OC[C@H]1O[C@@H](n2ccc(N)nc2=O)[C@H](O)[C@@H]1O`, for which the Potency result was “inactive”.

As for `NS(=O)(=O)c1cc(Cl)c(Cl)c(S(N)(=O)=O)c1`, the “viability change, negative = cytotoxic” value is 12.1% [at 32.5 µM].

As for `CCCCCCCCCCCCCCCC(=O)OC[C@H](COP(=O)([O-])OCC[N+](C)(C)C)OC(=O)CCCCCCCCCCCCCCC`, the “viability change, negative = cytotoxic” value is -2.74%.

As to `O=C(O)COc1ccccc1/C=N/NC(=O)c1ccncc1`, the “viability change, negative = cytotoxic” value was 18.4%.

`O=P(O)(O)C(O)(Cn1ccnc1)P(=O)(O)O`: the “viability change, negative = cytotoxic” value is 12.4%.

Regarding `N#Cc1nc(Cl)c(Cl)c(Cl)c1Cl`, the Potency is 54.5 µM (active).

As to `CC1(C)S[C@@H]2[C@H](N3C(=O)C(c4ccccc4)NC3(C)C)C(=O)N2[C@H]1C(=O)O` (stereo not given in full), the “viability change, negative = cytotoxic” value was -0.166%.

For the compound `CN=C(N)NCCC[C@H](N)C(=O)O`, the Potency entry is “inactive”.

Take `O=C(N[C@H](CO)[C@H](O)c1ccc([N+](=O)[O-])cc1)C(Cl)Cl`: the Potency entry was “inactive”.

As for `CC(C)(S)C(=O)N[C@@H](CS)C(=O)O`, the “viability change, negative = cytotoxic” value is 12.8%.

As for `Cc1cccc(C)c1NC(=O)C1CCCCN1C` (stereo not given), the “viability change, negative = cytotoxic” value was 1.08%.
